Reference: PubChem BioAssay (NCATS)
Values without a mark were called inactive. Inconclusive results are not listed. Activity calls are given as the source filed them. Unless noted, calls follow the shape of the dose curve; as a rule, active = well fitted curve in the direction sought with a large enough effect; inconclusive = small, poorly fitted or top-dose-only effect, or another doubt; inactive = no such curve, though single readings can be large; an effect the other way counts as inactive or inconclusive.

How the values were obtained:
[1] = target: Lysosomal acid glucosylceramidase (Homo sapiens) (UniProt P04062); experiment: Glucocerebrosidase-p2 (AID 348; in the data active = potency below about 10 µM; also: potency is read from the fitted curve at half-maximal effect); conditions: purified GBA, blue fluorogenic substrate, 40 min
Method in brief: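 Normal human glucocerebrosidase (0.2 nM) with blue fluorogenic substrate (80 uM final) in citrate/phosphate pH 5.9 with 10mM sodium taurocholate, 0.01% tween-20; 40 min RT, NaOH/glycine stop; fluorescence Ex 365/Em 440; AC50 from a titration from 0.6 nM upwards.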

[2] = AP1 Signaling Pathway (AID 357; active = well fitted curve in either direction with a large enough effect, not every such curve was filed as active;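 also: ME-180 reporter cells stimulated with EGF at its EC50 level; % is scaled to controls: 0 for no effect and ±100 for the full control effect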); conditions: ME-180 AP-1-bla reporter, EGF-induced, beta-lactamase ratio, 5 h; at 7.69 µM (top of the series) unless noted
Method in brief: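 Beta-lactamase reporter under AP-1 response element, ME-180 background. Stimulus: EC50 EGF. Compound exposure 5 h, 37 °C. Detection: CCF4, 2.5 h RT, 460/530 nm. Values: AC50 from titration.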

[3] = target: Cytochrome P450 1A2 (Homo sapiens) (UniProt P05177); experiment: p450-cyp1a2 (AID 410; calls by dose curve; also: potency is read from the fitted curve at half-maximal effect); conditions: recombinant CYP1A2, luciferin-ME demethylation, luminescence; series mostly up to 57 µM
Method in brief: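 Read-out is luminescence from luciferin produced by CYP1A2 demethylation of Luciferin-ME (100uM, at Km). Detection reagent stopped the 60 min NADPH-dependent reaction; signals were normalized to 57 uM furafylline.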

[4] = NFAT Signaling Pathway (AID 444; active = well fitted curve in either direction with a large enough effect, not every such curve was filed as active;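 also: carbachol stimulus at about its EC50 of 1 µM final; % is scaled to controls: 0 for no effect and ±100 for the full control effect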); conditions: Jurkat NFAT-bla M1, carbachol, beta-lactamase ratio, 5 h; at 7.69 µM (top of the series) unless noted
Method in brief: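 Jurkat cells with NFAT-driven β-lactamase reporter and co-expressed M1 receptor, stimulated with carbachol (final 1 uM, ~EC50), compound titration, 5 h at 37 °C. CCF4 loaded 1 h at RT; 460/530 nm ratio gave %activity and AC50.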

[5] = Stat Signaling Pathway (AID 446; active = well fitted curve in either direction with a large enough effect, not every such curve was filed as active;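 also: ME-180 cervical cancer cells given 40 pM IL-6 alongside compound; SIE-controlled beta-lactamase reporter measured as 460/530 nm FRET emission ratio; % is scaled to controls: 0 for no effect and ±100 for the full control effect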); conditions: ME-180 (cervical carcinoma) SIE beta-lactamase reporter, IL-6 stimulated, 5 h; at 7.69 µM (top of the series) unless noted
Method in brief: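 FRET read-out (405 nm excitation, 460/530 nm emission) of a beta-lactamase reporter under a STAT-inducible element in ME-180 cervical carcinoma cells. Cells with compound receive 40 pM IL-6 for 5 h. Values are normalised to AC90 stimulation and AC90 JAK-inhibitor controls.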

[6] = target: Glucocorticoid receptor (Homo sapiens) (UniProt P04150); experiment: GR-GFP Redistribution (AID 450;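 active = compounds whose dose series gives a full or clear partial fitted curve of increased nuclear translocation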; also: potency is read from the fitted curve at half-maximal effect); conditions: U2OS GR-GFP nuclear translocation, laser cytometry, 2 h
[7] = target: Glucocorticoid receptor (Homo sapiens) (UniProt P04150); experiment: GR-EFC Redistribution (AID 451; calls by dose curve; also: potency is read from the fitted curve at half-maximal effect); conditions: CHO-K1 GR-EFC translocation, beta-gal luminescence, 2 h
Method in brief: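 CHO-K1 cells expressing nuclear EA and GR-ED fragments of b-gal; compounds titrated up to 46 uM final, 2 h at 37 C. GR nuclear translocation read as complemented b-gal luminescence after 1 h RT detection.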

[8] = target: Mitogen-activated protein kinase 10 (Mus musculus) (UniProt Q61831); experiment: JNK3 AlphaScreen Assay (AID 530; active = well fitted curve in either direction with a large enough effect, not every such curve was filed as active;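 also: kinase came from lysate of stimulated human HepG2 cells; signal reports phosphorylation of biotinylated GST-cJun 1-79 at Ser73 with 10 µM ATP; % is scaled to controls: 0 for no effect and ±100 for the full control effect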); conditions: JNK3 lysate, c-Jun phosphorylation; series mostly up to 57.1 µM
Method in brief: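 HepG2 lysate (IL-1b/TNFa pre-activated) + biotin-GST-cJun 1-79 + anti-pSer73 cJun; cpd titration, 15 min RT; ATP 10 uM start; Tris pH 7.6, MgCl2, DTT, vanadate; beads in EDTA buffer; AlphaScreen.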

[9] = target: Cytochrome P450 3A4 (Homo sapiens) (UniProt P08684); experiment: qHTS Assay for Inhibitors and Substrates of Cytochrome P450 3A4 (AID 884); conditions: recombinant CYP3A4, Luciferin-PPXE luminescence; series mostly up to 57.1 µM; also: potency is read from the fitted curve at half-maximal effect; nearly all actives have a fitted effect of over 50% in size
Method in brief: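 Luminescent readout of luciferin produced by CYP3A4 (20 nM) dealkylation of Luciferin-PPXE, 25 uM (its KM). NADPH-driven reaction ran 60 min at RT after 10 min compound preincubation; data scaled to 57 uM ketoconazole as 100% inhibition.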

[10] = target: Cytochrome P450 3A4 (Homo sapiens) (UniProt P08684); experiment: qHTS Assay for Activators of Cytochrome P450 3A4 (AID 885); conditions: recombinant CYP3A4, Luciferin-PPXE luminescence, 60 min; series mostly up to 57.1 µM; also: nearly all actives have a fitted effect of over 65% in size
Method in brief: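 Luminescent readout of luciferin formed from 25 uM Luciferin-PPXE (KM level) by 20 nM CYP3A4 in 200 mM KPO4, with 60 min NADPH-driven reaction at room temperature after 10 min compound exposure. Ketoconazole (57 uM) defined 100% inhibition.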

[11] = target: Cytochrome P450 2D6 (Homo sapiens) (UniProt P10635); experiment: qHTS Assay for Inhibitors and Substrates of Cytochrome P450 2D6 (AID 891); conditions: recombinant CYP2D6, luciferin-ME EGE luminescence; series mostly up to 57.1 µM; also: potency is read from the fitted curve at half-maximal effect; nearly all actives have a fitted effect of over 60% in size
Method in brief: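 Luminescent read-out of luciferin formed by 5 nM human CYP2D6 demethylating 30 uM Luciferin-ME EGE (Km level) over 60 min at room temperature after NADPH regeneration addition. Data normalized to full inhibition by 1.43 uM quinidine.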

[12] = target: Cytochrome P450 2C19 (Homo sapiens) (UniProt P33261); experiment: qHTS Assay for Inhibitors and Substrates of Cytochrome P450 2C19 (AID 899); conditions: recombinant CYP2C19, luciferin-H EGE luminescence; series mostly up to 57.1 µM; also: potency is read from the fitted curve at half-maximal effect; nearly all actives have a fitted effect of over 60% in size
Method in brief: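 5 nM human CYP2C19 with 10uM Luciferin-H EGE (at KM) in 50mM KPO4, compound preincubated 10 min at 37C, then NADPH regeneration for 60 min at 37C. Luciferin read by luminescence after detection reagent; normalized to 57uM ketoconazole as full inhibition.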

[13] = target: Dual specificity protein kinase CLK4 (Homo sapiens) (UniProt Q9HAZ1); experiment: qHTS Assay for Inhibitors of CDC-like Kinase 4 (Kinase-Glo Assay) (AID 1770); conditions: recombinant Clk4, Kinase-Glo ATP depletion luminescence; series mostly up to 66.7 µM; also: nearly all actives have a fitted effect of over 65% in size; also: potency is read from the fitted curve at half-maximal effect
Method in brief: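 Luminescent ATP-depletion read-out (Kinase-Glo) after 4.5 h room-temperature reaction of Clk4 (25 nM final) with RS peptide (100 uM) and ATP (1 uM), pH 7.5 Tris buffer with MgCl2 and DTT.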

[14] = target: Dual specificity protein kinase CLK4 (Homo sapiens) (UniProt Q9HAZ1); experiment: qHTS Assay for Inhibitors of CDC-like Kinase 4 (ADP-Glo Assay) (AID 1771); conditions: recombinant CLK4, ADP-Glo luminescence; series mostly up to 80 µM; also: nearly all actives have a fitted effect of over 70% in size; also: potency is read from the fitted curve at half-maximal effect
Method in brief: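 In this ADP-Glo format, 1 uM ATP and 100 uM RS peptide served as substrates for 25 nM Clk4 in Mg2+/EGTA/DTT/Triton buffer; reactions ran 1 hr at room temperature before luminescent ADP quantification.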

[15] = target: Ubiquitin carboxyl-terminal hydrolase 1 (Homo sapiens) (UniProt O94782); experiment: Inhibitors of USP1/UAF1: Pilot qHTS (AID 504865); conditions: purified USP1/UAF1, Ub-rhodamine cleavage fluorescence; series mostly up to 54.9 µM;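 also: rhodamine fluorescence freed from ubiquitin-rhodamine substrate followed over time; top concentration of the series differs between compounds; % is scaled to controls: 0 for no effect and ±100 for the full control effect; nearly all actives have a fitted effect of over 35% in size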
Method in brief: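 Deubiquitinase activity followed as kinetic rhodamine fluorescence release from 150 nM Ub-Rho. 1 nM USP1/UAF1 with compound, after 15 min room-temperature preincubation, in HEPES pH 7.8 buffer containing TCEP, EDTA, BSA and Tween-20.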

[16] = Primary qHTS for small molecule stabilizers of the endoplasmic reticulum resident proteome: Secreted ER Calcium Modulated Protein (SERCaMP) assay (AID 1508630); conditions: SH-SY5Y GLuc-SERCaMP (Gaussia luciferase released on ER calcium loss) secretion, thapsigargin, luminescence; series mostly up to 38.4 µM; also: % is scaled to controls: 0 for no effect and ±100 for the full control effect
Method in brief: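 The SH-SY5Y reporter protocol was run at 3 concentrations up to 38.3 uM (primary) or 11 concentrations (follow-up): 16 h compound, 100 nM thapsigargin for 4 h, then extracellular luciferase luminescence.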

[17] = target: 3',5'-cyclic-AMP phosphodiesterase 4B (Homo sapiens) (UniProt Q07343); experiment: qHTS Assay for Inhibitors of PDE-IV (AID 607; active = well fitted activation curve with a large enough effect in the main read-out, with a control signal flat, not every such curve was filed as active; also: % of control where 0% means no effect); conditions: HEK293 ACTOne CNG channel cells, membrane potential fluorescence; series mostly up to 22.9 µM
Method in brief: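 Cell-based read-out of cAMP via a modified cyclic nucleotide-gated channel and membrane potential dye (535/590 nm) in HEK293 cells expressing PDE4 endogenously. Compounds tested up to 22.9 uM final; 100 uM RO 20-1724 reference.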

Chain of Dual specificity protein kinase CLK4 (Homo sapiens) (Q9HAZ1 whole entry, looked up): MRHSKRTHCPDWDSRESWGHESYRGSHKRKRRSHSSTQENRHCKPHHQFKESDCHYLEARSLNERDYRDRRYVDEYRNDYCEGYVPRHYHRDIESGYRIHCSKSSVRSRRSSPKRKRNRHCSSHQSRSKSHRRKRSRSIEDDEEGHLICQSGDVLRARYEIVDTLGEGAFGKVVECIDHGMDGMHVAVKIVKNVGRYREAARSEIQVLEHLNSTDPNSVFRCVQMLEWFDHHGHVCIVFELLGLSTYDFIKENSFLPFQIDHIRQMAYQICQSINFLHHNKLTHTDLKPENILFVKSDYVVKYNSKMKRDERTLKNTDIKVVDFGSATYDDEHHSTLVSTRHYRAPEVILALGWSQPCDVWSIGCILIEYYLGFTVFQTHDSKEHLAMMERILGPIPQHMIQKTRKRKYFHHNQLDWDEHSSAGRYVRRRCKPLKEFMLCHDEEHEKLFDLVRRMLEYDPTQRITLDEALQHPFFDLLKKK
Chain of Cytochrome P450 1A2 (Homo sapiens) (P05177 whole entry, looked up): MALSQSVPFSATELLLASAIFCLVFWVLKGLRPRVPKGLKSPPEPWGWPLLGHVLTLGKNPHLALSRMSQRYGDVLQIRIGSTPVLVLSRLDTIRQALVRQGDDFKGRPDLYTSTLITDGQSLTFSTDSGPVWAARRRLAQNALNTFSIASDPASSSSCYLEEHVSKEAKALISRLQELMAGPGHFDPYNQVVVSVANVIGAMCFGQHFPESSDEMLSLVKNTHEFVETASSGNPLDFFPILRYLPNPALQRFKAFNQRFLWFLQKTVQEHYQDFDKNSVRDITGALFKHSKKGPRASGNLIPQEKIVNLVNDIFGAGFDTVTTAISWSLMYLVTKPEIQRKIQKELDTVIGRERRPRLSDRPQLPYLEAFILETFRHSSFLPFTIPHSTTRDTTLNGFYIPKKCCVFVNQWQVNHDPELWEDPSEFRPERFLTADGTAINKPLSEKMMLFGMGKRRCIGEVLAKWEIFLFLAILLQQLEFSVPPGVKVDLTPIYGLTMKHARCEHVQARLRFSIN
Chain of Ubiquitin carboxyl-terminal hydrolase 1 (Homo sapiens) (O94782 whole entry, looked up): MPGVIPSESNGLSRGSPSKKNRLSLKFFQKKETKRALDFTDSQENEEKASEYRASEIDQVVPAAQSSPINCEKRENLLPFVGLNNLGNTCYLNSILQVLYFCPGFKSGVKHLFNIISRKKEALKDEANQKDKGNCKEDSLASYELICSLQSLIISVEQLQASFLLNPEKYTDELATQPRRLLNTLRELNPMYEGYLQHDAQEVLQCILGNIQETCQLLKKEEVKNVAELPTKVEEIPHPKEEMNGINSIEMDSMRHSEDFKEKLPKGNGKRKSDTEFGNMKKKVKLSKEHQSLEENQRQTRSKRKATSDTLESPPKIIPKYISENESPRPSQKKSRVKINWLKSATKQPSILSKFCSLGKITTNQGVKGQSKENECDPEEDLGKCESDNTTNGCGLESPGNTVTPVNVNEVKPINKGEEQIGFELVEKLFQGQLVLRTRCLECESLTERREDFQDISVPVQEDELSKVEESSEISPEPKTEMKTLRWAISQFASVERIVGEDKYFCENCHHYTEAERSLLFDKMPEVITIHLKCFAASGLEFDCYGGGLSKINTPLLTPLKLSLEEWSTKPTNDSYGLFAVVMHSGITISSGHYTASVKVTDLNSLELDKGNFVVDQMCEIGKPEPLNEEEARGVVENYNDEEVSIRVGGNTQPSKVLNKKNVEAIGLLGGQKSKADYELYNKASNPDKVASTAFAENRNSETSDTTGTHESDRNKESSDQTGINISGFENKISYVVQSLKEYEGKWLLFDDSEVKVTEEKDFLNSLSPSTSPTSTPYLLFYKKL
Chain of 3',5'-cyclic-AMP phosphodiesterase 4B (Homo sapiens) (Q07343 whole entry, looked up): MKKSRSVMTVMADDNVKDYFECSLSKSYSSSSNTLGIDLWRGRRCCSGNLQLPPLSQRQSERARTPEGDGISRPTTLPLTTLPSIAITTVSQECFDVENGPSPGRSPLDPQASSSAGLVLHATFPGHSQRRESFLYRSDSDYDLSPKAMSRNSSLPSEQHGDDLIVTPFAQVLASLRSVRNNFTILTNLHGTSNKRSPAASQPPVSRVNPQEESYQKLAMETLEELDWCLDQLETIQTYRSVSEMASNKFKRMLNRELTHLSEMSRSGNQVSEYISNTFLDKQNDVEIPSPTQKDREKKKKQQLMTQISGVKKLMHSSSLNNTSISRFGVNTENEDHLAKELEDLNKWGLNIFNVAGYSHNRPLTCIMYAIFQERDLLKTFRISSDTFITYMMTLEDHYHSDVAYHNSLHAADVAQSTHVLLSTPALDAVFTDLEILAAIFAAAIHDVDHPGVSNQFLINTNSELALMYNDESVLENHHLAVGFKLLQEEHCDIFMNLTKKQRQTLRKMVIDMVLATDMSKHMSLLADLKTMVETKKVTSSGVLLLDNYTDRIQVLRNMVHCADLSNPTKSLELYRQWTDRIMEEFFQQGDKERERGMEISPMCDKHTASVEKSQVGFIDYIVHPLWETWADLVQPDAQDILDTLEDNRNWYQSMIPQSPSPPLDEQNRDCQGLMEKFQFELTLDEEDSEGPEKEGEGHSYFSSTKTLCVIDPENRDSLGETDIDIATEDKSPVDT
Chain of Glucocorticoid receptor (Homo sapiens) (P04150 whole entry, looked up, the tested form may be a part): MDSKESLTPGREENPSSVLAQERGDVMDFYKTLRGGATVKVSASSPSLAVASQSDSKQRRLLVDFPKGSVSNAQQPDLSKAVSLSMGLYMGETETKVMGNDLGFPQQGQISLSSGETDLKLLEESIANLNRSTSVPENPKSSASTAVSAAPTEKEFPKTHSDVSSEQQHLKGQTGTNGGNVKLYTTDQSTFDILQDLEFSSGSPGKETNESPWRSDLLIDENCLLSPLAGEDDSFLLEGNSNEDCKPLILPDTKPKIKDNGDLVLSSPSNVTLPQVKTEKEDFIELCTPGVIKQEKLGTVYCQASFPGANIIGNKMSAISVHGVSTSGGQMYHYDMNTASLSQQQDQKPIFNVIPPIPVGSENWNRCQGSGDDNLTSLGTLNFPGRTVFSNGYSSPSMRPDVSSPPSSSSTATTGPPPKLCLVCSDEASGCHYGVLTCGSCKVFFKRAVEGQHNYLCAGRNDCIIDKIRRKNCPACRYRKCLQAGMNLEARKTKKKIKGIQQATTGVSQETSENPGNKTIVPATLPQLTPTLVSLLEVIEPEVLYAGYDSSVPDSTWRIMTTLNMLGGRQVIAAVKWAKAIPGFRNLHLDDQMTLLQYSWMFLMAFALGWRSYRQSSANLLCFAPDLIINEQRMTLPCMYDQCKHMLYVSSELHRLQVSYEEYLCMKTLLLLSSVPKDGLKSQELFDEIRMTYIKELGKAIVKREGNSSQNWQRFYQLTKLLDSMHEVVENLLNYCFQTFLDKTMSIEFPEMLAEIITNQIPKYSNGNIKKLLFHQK
Chain of Lysosomal acid glucosylceramidase (Homo sapiens) (P04062 whole entry, looked up): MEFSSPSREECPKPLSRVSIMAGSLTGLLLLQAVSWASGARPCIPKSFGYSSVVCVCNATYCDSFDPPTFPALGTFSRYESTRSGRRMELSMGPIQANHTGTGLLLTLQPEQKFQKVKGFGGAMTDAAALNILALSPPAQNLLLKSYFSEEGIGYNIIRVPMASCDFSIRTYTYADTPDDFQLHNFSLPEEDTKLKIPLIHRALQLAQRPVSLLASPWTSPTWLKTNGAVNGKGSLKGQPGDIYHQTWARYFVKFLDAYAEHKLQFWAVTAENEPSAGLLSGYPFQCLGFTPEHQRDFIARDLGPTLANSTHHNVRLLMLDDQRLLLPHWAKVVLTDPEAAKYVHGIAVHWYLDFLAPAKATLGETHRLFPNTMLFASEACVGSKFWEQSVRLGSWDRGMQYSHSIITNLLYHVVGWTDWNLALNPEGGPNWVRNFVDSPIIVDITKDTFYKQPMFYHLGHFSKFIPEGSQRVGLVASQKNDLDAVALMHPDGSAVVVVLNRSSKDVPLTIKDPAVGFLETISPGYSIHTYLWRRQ
Chain of Cytochrome P450 3A4 (Homo sapiens) (P08684 whole entry, looked up): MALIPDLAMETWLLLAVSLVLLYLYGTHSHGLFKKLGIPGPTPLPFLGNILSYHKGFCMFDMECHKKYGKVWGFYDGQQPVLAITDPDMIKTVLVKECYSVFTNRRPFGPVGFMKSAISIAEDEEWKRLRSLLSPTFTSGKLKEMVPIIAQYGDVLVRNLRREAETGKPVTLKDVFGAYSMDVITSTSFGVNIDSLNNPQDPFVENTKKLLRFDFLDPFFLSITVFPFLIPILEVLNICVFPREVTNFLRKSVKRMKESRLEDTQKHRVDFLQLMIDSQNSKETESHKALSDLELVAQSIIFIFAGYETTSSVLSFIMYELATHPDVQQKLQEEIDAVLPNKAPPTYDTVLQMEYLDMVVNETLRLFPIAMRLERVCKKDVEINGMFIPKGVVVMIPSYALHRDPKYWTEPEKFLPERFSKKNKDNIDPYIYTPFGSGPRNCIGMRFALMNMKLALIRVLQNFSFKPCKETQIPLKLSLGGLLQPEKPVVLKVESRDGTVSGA
Chain of Cytochrome P450 2C19 (Homo sapiens) (P33261 whole entry, looked up): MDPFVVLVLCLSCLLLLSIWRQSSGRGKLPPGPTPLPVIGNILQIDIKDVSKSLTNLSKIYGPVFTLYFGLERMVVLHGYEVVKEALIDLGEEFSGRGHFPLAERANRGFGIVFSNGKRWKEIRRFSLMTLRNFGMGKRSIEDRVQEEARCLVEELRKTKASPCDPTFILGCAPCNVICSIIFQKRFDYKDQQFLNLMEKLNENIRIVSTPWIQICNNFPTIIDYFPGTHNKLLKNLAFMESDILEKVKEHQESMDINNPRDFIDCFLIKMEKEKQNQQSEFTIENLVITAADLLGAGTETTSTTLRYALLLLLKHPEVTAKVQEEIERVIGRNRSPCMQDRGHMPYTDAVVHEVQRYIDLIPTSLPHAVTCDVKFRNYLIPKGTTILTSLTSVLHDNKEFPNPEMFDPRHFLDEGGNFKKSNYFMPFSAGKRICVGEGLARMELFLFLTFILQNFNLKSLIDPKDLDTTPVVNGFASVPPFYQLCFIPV

## COc1ccc(CNc2ncncc2-c2cccc(C#N)c2)c(OC)c1
[1]
  Potency: > 11.4 µM
[2]
  activity change, negative = inhibition: -5.26%
[3]
  Potency: 7.94 µM (active)
[4]
  activity change, negative = inhibition: 13.9%
[5]
  activity, negative = inhibition: 8.97%
[6]
  Potency: > 46 µM
[7]
  Potency: > 46 µM
[8]
  Potency: inactive
[9]
  Potency: 0.316 µM (active)
[10]
  Potency: inactive
[11]
  Potency: 5.01 µM (active)
[12]
  Potency: 5.01 µM (active)
[13]
  Potency: 28.2 µM (active)
[14]
  Potency: 35.5 µM (active)
[15]
  Potency: inactive
[16]
  outcome: inactive

## COc1ccccc1CCn1c(=O)cnc2cncnc21
[1]
  Potency: > 11.4 µM
[2]
  activity change, negative = inhibition: -0.594%
[4]
  activity change, negative = inhibition: 6.39%
[5]
  activity, negative = inhibition: -7.13%
[6]
  Potency: > 9.22 µM
[7]
  Potency: > 46 µM
[8]
  Potency: inactive
[17]
  Potency: inactive
[13]
  Potency: 17.8 µM (active)
[14]
  Potency: 25.1 µM (active)
[15]
  Potency: inactive
[16]
  outcome: inactive

## COc1ccc(Oc2ncc3nc(-c4cccc(C#N)c4)c(=O)n(C)c3n2)cc1
[1]
  Potency: > 11.4 µM
[2]
  activity change, negative = inhibition: -0.821%
[4]
  activity change, negative = inhibition: -9.84%
[5]
  activity, negative = inhibition: -2.78%
[6]
  Potency: > 9.22 µM
[7]
  Potency: > 46 µM
[8]
  Potency: inactive
[17]
  Potency: inactive
[13]
  Potency: inactive
[14]
  Potency: inactive
[15]
  Potency: inactive
[16]
  outcome: inactive

## FC(F)(F)c1ccccc1-c1ccc2ncnc(NC3CC3)c2c1
[1]
  Potency: > 11.4 µM
[2]
  activity change, negative = inhibition: 10%
[3]
  Potency: 0.316 µM (active)
[5]
  activity, negative = inhibition: -18.8%
[6]
  Potency: > 46 µM
[7]
  Potency: > 46 µM
[9]
  Potency: 1.58 µM (active)
[10]
  Potency: inactive
[12]
  Potency: 2 µM (active)
[13]
  Potency: 25.1 µM (active)
[14]
  Potency: 25.1 µM (active)
[15]
  Potency: inactive
[16]
  outcome: inactive

## c1cncc(-c2nc(-n3ccnc3)c3ccccc3n2)c1
[1]
  Potency: > 11.4 µM
[2]
  activity change, negative = inhibition: 14.5%
[4]
  activity change, negative = inhibition: 8.3%
[5]
  activity, negative = inhibition: -3.82%
[6]
  Potency: > 46 µM
[7]
  Potency: > 46 µM
[8]
  Potency: inactive
[13]
  Potency: 11.2 µM (active)
[14]
  Potency: 11.2 µM (active)
[15]
  Potency: inactive
[16]
  outcome: inactive

## c1cncc(-c2nc(NCc3cccs3)c3ccccc3n2)c1
[1]
  Potency: > 11.4 µM
[2]
  activity change, negative = inhibition: -18.5%
[3]
  Potency: 0.316 µM (active)
[5]
  activity, negative = inhibition: 1.18%
[6]
  Potency: > 46 µM
[7]
  Potency: > 46 µM
[8]
  Potency: inactive
[9]
  Potency: 2 µM (active)
[10]
  Potency: inactive
[11]
  Potency: 6.31 µM (active)
[13]
  Potency: 1.58 µM (active)
[14]
  Potency: 1.26 µM (active)
[15]
  Potency: inactive
[16]
  outcome: inactive

## CN(C)C(=O)c1ccc(-c2nccc(Nc3ccc(F)cc3)n2)cc1
[1]
  Potency: > 11.4 µM
[2]
  activity change, negative = inhibition: -14.3%
[3]
  Potency: 6.31 µM (active)
[4]
  activity change, negative = inhibition: -12.1%
[6]
  Potency: > 46 µM
[7]
  Potency: > 46 µM
[8]
  Potency: inactive
[17]
  Potency: inactive
[10]
  Potency: inactive
[13]
  Potency: inactive
[14]
  Potency: inactive
[15]
  Potency: inactive
[16]
  outcome: inactive
